{
  "source": "PubChem BioAssay AID493194",
  "about": "(Broad Institute, 2011)",
  "note": "Potency and affinity values are given separately. Results filed as inconclusive are left out. Active and inactive are the calls of the source.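 Rule for the calls: active = a valid curve of falling signal whose half-effect concentration is at most ten times the top tested dose; inconclusive = flat curve at 30 to 70% inhibition, or poor fit; inactive = signal rise, flat within 30%, or potency beyond limit.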",
  "data": [
    {"target": "Scavenger receptor class B member 1 (Mus musculus) (UniProt Q61009)", "sequence (Q61009 whole entry, looked up)": "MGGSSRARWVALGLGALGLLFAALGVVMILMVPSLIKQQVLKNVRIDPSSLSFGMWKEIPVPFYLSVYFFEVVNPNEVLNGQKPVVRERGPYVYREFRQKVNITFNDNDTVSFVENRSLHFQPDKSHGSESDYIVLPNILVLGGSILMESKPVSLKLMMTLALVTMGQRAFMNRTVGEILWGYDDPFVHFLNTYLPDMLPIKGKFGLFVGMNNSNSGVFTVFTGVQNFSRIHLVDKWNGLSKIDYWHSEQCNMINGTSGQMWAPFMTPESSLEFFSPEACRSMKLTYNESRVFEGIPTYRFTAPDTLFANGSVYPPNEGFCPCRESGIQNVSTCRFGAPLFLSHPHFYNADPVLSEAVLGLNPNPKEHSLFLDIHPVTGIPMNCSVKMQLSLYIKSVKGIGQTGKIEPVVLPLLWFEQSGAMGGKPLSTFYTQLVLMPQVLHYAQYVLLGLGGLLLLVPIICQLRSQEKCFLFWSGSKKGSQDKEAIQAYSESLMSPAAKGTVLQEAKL", "assay": "inhibitors of SR-BI mediated HDL lipid uptake, dose response, ldlA[mSR-BI] cells, fluorescence, cherry pick (AID 493194);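 note: CHO cells lacking LDL receptor and overexpressing mouse SR-BI; cellular uptake of fluorescently labeled HDL measured as cell fluorescence; 0% = median of neutral control wells and -100% = median of positive control wells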", "settings": "CHO ldlA[mSR-BI] DiI-HDL uptake fluorescence, 3 h; series mostly up to 35 µM; activity change, negative = inhibition: at the top concentration", "values": [
      {"smiles": "CCOC(=O)C1=C(CNCCOc2ccc(OC)cc2)NC(=O)NC1c1ccc2c(c1)OCO2", "note": "(stereo not drawn)", "activity change, negative = inhibition": "3.06% (inactive)"},
      {"smiles": "CNc1nc(-c2ccc3c(c2)CCN3C(=O)c2ccccc2F)c(C)s1", "activity change, negative = inhibition": "-4.41% (inactive)"},
      {"smiles": "COCC(C)N1CC(O)=C(c2nc(-c3ccc(Cl)cc3)cs2)C1=N", "note": "(stereo not drawn)", "activity change, negative = inhibition": "-3.9% (inactive)"},
      {"smiles": "O=C(c1ccc(S(=O)(=O)NCc2ccco2)cc1)N1CCN(Cc2ccccc2)CC1", "activity change, negative = inhibition": "-36.1% (inactive)"},
      {"smiles": "CCOC(=O)C(=O)Nc1nc(-c2ccc3c(c2)CCN3C(=O)C2CC2)c(C)s1", "activity change, negative = inhibition": "-2.46% (inactive)"},
      {"smiles": "Cc1c(Cl)cccc1S(=O)(=O)N1CCC(C(=O)NNC(=O)C2CC2)CC1", "activity change, negative = inhibition": "-7.02% (inactive)"},
      {"smiles": "CCOc1ccccc1CNC(=O)C1CCN(C(=O)c2sccc2-n2cccc2)CC1", "activity change, negative = inhibition": "-20.1% (inactive)"},
      {"smiles": "O=C1C2CCCN2C(=O)N1CCCN1CCN(c2ccc([N+](=O)[O-])cc2)CC1", "note": "(stereo not drawn)", "activity change, negative = inhibition": "8.25% (inactive)"},
      {"smiles": "COc1ccc(C(=O)CSc2nnc(CNC(=O)c3ccc(S(=O)(=O)N(C)C)cc3)o2)cc1", "activity change, negative = inhibition": "-22.2% (inactive)"},
      {"smiles": "COc1ccc(N(CC(=O)NC2CCCC2)C(=O)Cn2nnc(-c3ccc(C)cc3)n2)cc1", "activity change, negative = inhibition": "0.875% (inactive)"},
      {"smiles": "O=C(N[C@@H]1C/C=C\\C[C@H](CC(=O)N(CCO)Cc2ccccc2)C(=O)NC[C@@H](c2ccccc2)OC1=O)OCC1c2ccccc2-c2ccccc21", "activity change, negative = inhibition": "17.1% (inactive)"},
      {"smiles": "O=C(Nc1ccccc1)NC1CC2CCC(C1)N2Cc1nnnn1Cc1ccc2c(c1)OCO2", "note": "(stereo not drawn)", "activity change, negative = inhibition": "-1.78% (inactive)"},
      {"smiles": "Cc1nn(Cc2ccccc2)c(C)c1NC(=O)c1cc2nc(-c3ccco3)cc(C(F)(F)F)n2n1", "activity change, negative = inhibition": "-9.64% (inactive)"},
      {"smiles": "COc1ccc(CCn2c(C)cc(C(=O)CSc3nc(N)cc(=O)[nH]3)c2C)cc1", "activity change, negative = inhibition": "-10.1% (inactive)"},
      {"smiles": "CCCC(=O)Nc1ccc(Cl)c(NC(=O)c2ccc(Br)o2)c1", "activity change, negative = inhibition": "-19.4% (inactive)"},
      {"smiles": "Cc1cc(C)c(C)c(S(=O)(=O)N2CCN(CC(=O)NC(=O)NCc3ccccc3)CC2)c1C", "activity change, negative = inhibition": "-0.05% (inactive)"},
      {"smiles": "COCCN(Cc1cn(C)nc1-c1ccc(Oc2ccccc2)cc1)C(C)C", "activity change, negative = inhibition": "4.72% (inactive)"},
      {"smiles": "O=C(Nc1ccc(-c2nc3ccccc3o2)cc1)c1cc(-n2cnnc2)ccc1Cl", "activity change, negative = inhibition": "-3.42% (inactive)"},
      {"smiles": "CCC(C)C1/C=C\\CC(NC(=O)OCC2c3ccccc3-c3ccccc32)CC(=O)N1Cc1ccccc1", "note": "(stereo not drawn)", "activity change, negative = inhibition": "-17.9% (inactive)"},
      {"smiles": "N#Cc1ccccc1S(=O)(=O)N1CCN(C(=O)C2CC(=O)N(c3ccc4c(c3)OCCO4)C2)CC1", "note": "(stereo not drawn)", "activity change, negative = inhibition": "-4.49% (inactive)"},
      {"smiles": "CC(=O)c1c(C)[nH]c(C(=O)Nc2ccc(C)c(S(=O)(=O)Nc3ccc(C)cc3C)c2)c1C", "activity change, negative = inhibition": "0.571% (inactive)"},
      {"smiles": "COC(=O)c1cnc(Oc2ccc(NC(=O)NC(=O)c3c(OC)cccc3OC)cc2)cc1C(F)(F)F", "activity change, negative = inhibition": "-25.2% (inactive)"},
      {"smiles": "O=C(CCCC(=O)N(CC(=O)NC1CCCC1)C1CCCC1)Nc1ccccn1", "activity change, negative = inhibition": "6.62% (inactive)"},
      {"smiles": "O=C(Cc1cccs1)NCCSc1c(-c2ccc(Cl)cc2)[nH]c2ccccc12", "activity change, negative = inhibition": "-31.7% (inactive)"},
      {"smiles": "COc1ccc(N2CC(C(=O)N3CCN(S(=O)(=O)c4ccc(F)c(F)c4)CC3)CC2=O)c(OC)c1", "note": "(stereo not drawn)", "activity change, negative = inhibition": "20.3% (inactive)"},
      {"smiles": "CCOC(=O)C1CCCN(C(=O)c2cc(COc3ccc(C)nc3)on2)C1", "note": "(stereo not drawn)", "activity change, negative = inhibition": "56.5% (inactive)"},
      {"smiles": "COc1cc([N+](=O)[O-])ccc1NC(=O)NCC1CCN(Cc2ccc(Cl)cc2)CC1", "activity change, negative = inhibition": "-13% (inactive)"},
      {"smiles": "CCOc1ccc(NC(=O)CN2CCN(CC(=O)Nc3ccc(OC)cc3)CC2)cc1", "activity change, negative = inhibition": "87.5% (inactive)"},
      {"smiles": "COc1ccc([C@H]2/C=C\\CN(S(=O)(=O)c3cccc4cccnc34)[C@@H](C)C(=O)N2Cc2ccc(F)cc2)cc1", "activity change, negative = inhibition": "-5.57% (inactive)"},
      {"smiles": "Cc1ccc(NC(=O)c2cc(S(=O)(=O)N3CCOCC3)c(Br)s2)cc1", "activity change, negative = inhibition": "-29.7% (inactive)"},
      {"smiles": "CCOc1ccccc1NC(=O)C(CC(C)C)NC(=O)C1CCC(C)CC1", "note": "(stereo not drawn)", "activity change, negative = inhibition": "-35.8% (inactive)"},
      {"smiles": "O=C1[C@@H]2Cc3c([nH]c4ccccc34)C(c3cccc([N+](=O)[O-])c3)N2C(=O)CN1CCCO", "note": "(stereo partly drawn)", "activity change, negative = inhibition": "-30.1% (inactive)"},
      {"smiles": "CCCCc1nnc(NC(=O)c2ccc(OCc3c(C)noc3C)cc2)s1", "activity change, negative = inhibition": "-0.944% (inactive)"},
      {"smiles": "Cc1ccc(C)c(NC(=O)c2ccc3c(c2)N(Cc2ccc(F)cc2)C(=O)CS3=O)c1", "note": "(stereo not drawn)", "activity change, negative = inhibition": "6.93% (inactive)"},
      {"smiles": "Cn1c(C(=O)N2CCC(C(=O)N3CCN(Cc4ccc5c(c4)OCO5)CC3)CC2)cc2sccc21", "activity change, negative = inhibition": "-21.5% (inactive)"},
      {"smiles": "COc1cc(OC)cc(C(=O)N[C@H](C(=O)Nc2nc(-c3cc(OC)ccc3OC)cs2)C(C)C)c1", "activity change, negative = inhibition": "-1.13% (inactive)"},
      {"smiles": "COc1ccc(NC(=O)CN2CCN(CC(=O)Nc3ccc(OC)c(OC)c3)CC2)cc1", "activity change, negative = inhibition": "-35.5% (inactive)"},
      {"smiles": "Cc1cc(C)nc(N2CCC(C(=O)N3CCN(c4cc(Cl)ccc4C)CC3)CC2)n1", "activity change, negative = inhibition": "-16.4% (inactive)"}
    ]}
  ]
}
